Test results from PubChem BioAssay (NCI).
“And” between values parts separate entries of the source, which are not always exact repeats. Equal entries are not always repeated. The panel holds about 83,000 compounds, 20% with a hit somewhere; the sample as a whole holds those more often.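 Negative percent growth values reflect cell death: -40 means 40% of the cells present at the start died, and -100 means all died.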 The source made the active and inactive calls. The calls were made as follows: active = growth percent below 10; inactive = the rest.

Assays:
Assay in all cases: NCI-60 one-dose screen, 48 h (100 = growth as untreated, 0 = no growth, -100 = all killed)
Conditions in all cases: 10 µM
NCI-H23 lung = tested on: NCI-H23 lung
NCI-H522 lung = tested on: NCI-H522 lung
MDA-MB-231 breast = tested on: MDA-MB-231 breast
M14 melanoma = tested on: M14 melanoma
SK-MEL-5 melanoma = tested on: SK-MEL-5 melanoma
UACC-62 melanoma = tested on: UACC-62 melanoma
LOX IMVI melanoma = tested on: LOX IMVI melanoma
MOLT-4 leukemia = tested on: MOLT-4 leukemia
SR leukemia = tested on: SR leukemia
OVCAR-8 ovarian = tested on: OVCAR-8 ovarian
OVCAR-5 ovarian = tested on: OVCAR-5 ovarian
OVCAR-4 ovarian = tested on: OVCAR-4 ovarian
SK-OV-3 ovarian = tested on: SK-OV-3 ovarian
IGROV1 ovarian = tested on: IGROV1 ovarian
HS 578T breast = tested on: HS 578T breast
T-47D breast = tested on: T-47D breast
SW-620 colon = tested on: SW-620 colon
MCF7 breast = tested on: MCF7 breast
HCT-116 colon = tested on: HCT-116 colon
KM12 colon = tested on: KM12 colon

Measured: growth

CC1=C2C(=C[C@@](C)(C=O)[C@@H]2O)C(=O)[C@](C)(O)C12CC2
inactive: NCI-H522 lung 12.9% | MDA-MB-231 breast 14% | MOLT-4 leukemia 16.5% | SR leukemia 14.5% | OVCAR-8 ovarian 14.1% | OVCAR-4 ovarian 19.3% | SK-OV-3 ovarian 11.1% | HS 578T breast 33.5% | T-47D breast 11.7% | SW-620 colon 10.1% | KM12 colon 27.4%
active: NCI-H23 lung -24% | M14 melanoma 2% | SK-MEL-5 melanoma -79.5% | UACC-62 melanoma -48.5% | LOX IMVI melanoma 2.16% | OVCAR-5 ovarian 6.05% | IGROV1 ovarian 9.24% | MCF7 breast 3.05% | HCT-116 colon 6.13%

CN(CCF)/N=N/c1nc[nH]c1C(N)=O
active: SK-OV-3 ovarian -4.12%
inactive: NCI-H23 lung 77% | NCI-H522 lung 64.2% | MDA-MB-231 breast 39.5% | M14 melanoma 23.3% | SK-MEL-5 melanoma 74.6% | UACC-62 melanoma 31.2% | LOX IMVI melanoma 17.5% | MOLT-4 leukemia 18.7% | SR leukemia 22.3% | OVCAR-8 ovarian 27% | OVCAR-5 ovarian 62.8% | OVCAR-4 ovarian 44.2% | IGROV1 ovarian 44% | HS 578T breast 93.1% | T-47D breast 57.3% | SW-620 colon 25.9% | MCF7 breast 36.2% | HCT-116 colon 24% | KM12 colon 58.9%

COc1cc2c(O[C@@H]3OC[C@H](OC(C)=O)[C@H](OC(C)=O)[C@H]3O)c3c(c(-c4ccc5c(c4)OCO5)c2cc1OC)C(=O)OC3
inactive: NCI-H23 lung 46.3% | MDA-MB-231 breast 13.7% | MOLT-4 leukemia 13.7% | OVCAR-8 ovarian 24.3% | OVCAR-5 ovarian 73% | OVCAR-4 ovarian 51.4% | SK-OV-3 ovarian 23.8% | IGROV1 ovarian 47.9% | HS 578T breast 60.3% | SW-620 colon 14.1% | MCF7 breast 36.9% | KM12 colon 27.8%
active: NCI-H522 lung 4.7% | M14 melanoma -17.9% | LOX IMVI melanoma -53.7% | SR leukemia 2.16% | T-47D breast -2.78% | HCT-116 colon 9.2%

C/C=C/CC(C)C(O)[C@H](NC(=O)[C@@H]1CCCN1C(=O)C(C)(C)NC(=O)CCCCCCCCC)C(=O)N[C@@](C)(CC)C(=O)N[C@@H](CCC(N)=O)C(=O)N[C@H](CCC(N)=O)C(=O)NC(C)(C)C(=O)N[C@@](C)(CC)C(=O)N[C@@H](CCC(N)=O)C(=O)N[C@H](CC(C)C)C(=O)N[C@H](CO)CC(C)C (stereo partly drawn)
108% (inactive) and -60.9% (active): KM12 colon
106% (inactive) and -96.8% (active): MDA-MB-231 breast
100% (inactive) and -67.5% (active): M14 melanoma
106% (inactive) and -23.2% (active): IGROV1 ovarian
96% (inactive) and -96.8% (active): UACC-62 melanoma
102% (inactive) and 0.686% (active): HCT-116 colon
99.4% (inactive) and -48.6% (active): OVCAR-8 ovarian
96.1% (inactive) and -68.2% (active): MCF7 breast
95.9% (inactive) and -31.3% (active): T-47D breast
111% (inactive) and -11.2% (active): SK-OV-3 ovarian
inactive: SR leukemia 92% and 11.3% | OVCAR-4 ovarian 106% and 19.2%
101% (inactive) and -14.5% (active): MOLT-4 leukemia
106% (inactive) and -64.3% (active): OVCAR-5 ovarian
105% (inactive) and -48.3% (active): NCI-H23 lung
99.1% (inactive) and 3.5% (active): SW-620 colon
101% (inactive) and -77.6% (active): NCI-H522 lung
99.9% (inactive) and -90.2% (active): SK-MEL-5 melanoma
101% (inactive) and -88.2% (active): LOX IMVI melanoma
109% (inactive) and -71.9% (active): HS 578T breast

CCC(C)[C@H]1C(=O)O[C@H](C(C)C)C(=O)N(C)[C@@H](C(C)C)C(=O)O[C@H](C(C)C)C(=O)N(C)[C@@H](C(C)C)C(=O)O[C@H](C(C)C)C(=O)N1C (stereo partly drawn)
active: NCI-H522 lung 7.23% | MDA-MB-231 breast 7.98% | SK-MEL-5 melanoma -33.5% | UACC-62 melanoma 9.22% | LOX IMVI melanoma 9.79% | MOLT-4 leukemia -13% | SR leukemia 8.09% | SK-OV-3 ovarian -9.75% | T-47D breast 3.16%
inactive: NCI-H23 lung 10% | M14 melanoma 21.2% | OVCAR-8 ovarian 14.9% | OVCAR-5 ovarian 20.7% | OVCAR-4 ovarian 20.3% | IGROV1 ovarian 34.4% | HS 578T breast 30.4% | SW-620 colon 17.4% | MCF7 breast 12.5% | HCT-116 colon 12.2% | KM12 colon 16.4%
